Assay outcomes as filed in PubChem BioAssay.
Pol beta inh: blocks human DNA polymerase beta activity | Potency, µM (series often up to 114 µM), usual class: inhibitors | AID 485314 | P06746 | 1.3% of 340,000 active | Pol beta primer extension/strand displacement, fluorescence kinetic
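Preincubation: enzyme (10 nM) with compound, 15 min, RT. Reaction: substrate added to 50 nM final. Reads: 0 and 10 min. Analysis: normalized, Hill fit.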
FEN1 inhibitor: blocks human flap endonuclease 1; P39748; Recombinant FEN1 flap cleavage, fluorescence, 15 min; Potency, µM (doses to about 114 µM), usual class: inhibitors; 0.35% of 390,000 active; further: nearly all actives have a fitted effect of over 65% in size
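FEN1 at 10 nM preincubated with compounds 15 min at room temperature, then flap DNA substrate added at 50 nM final. Signal read at 0 and 15 min; concentration-response fitted with four-parameter Hill equation.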
Pol kappa inh: inhibitors of human DNA polymerase kappa | 0.53% of 400,000 active | purified Pol kappa, fluorescent DNA synthesis assay, 10 min | AID 588579 | Potency, µM (highest dose often 107 µM), actives largely listed as inhibitors | Q9UBT6
Target sequence (Q9UBT6 whole entry, looked up): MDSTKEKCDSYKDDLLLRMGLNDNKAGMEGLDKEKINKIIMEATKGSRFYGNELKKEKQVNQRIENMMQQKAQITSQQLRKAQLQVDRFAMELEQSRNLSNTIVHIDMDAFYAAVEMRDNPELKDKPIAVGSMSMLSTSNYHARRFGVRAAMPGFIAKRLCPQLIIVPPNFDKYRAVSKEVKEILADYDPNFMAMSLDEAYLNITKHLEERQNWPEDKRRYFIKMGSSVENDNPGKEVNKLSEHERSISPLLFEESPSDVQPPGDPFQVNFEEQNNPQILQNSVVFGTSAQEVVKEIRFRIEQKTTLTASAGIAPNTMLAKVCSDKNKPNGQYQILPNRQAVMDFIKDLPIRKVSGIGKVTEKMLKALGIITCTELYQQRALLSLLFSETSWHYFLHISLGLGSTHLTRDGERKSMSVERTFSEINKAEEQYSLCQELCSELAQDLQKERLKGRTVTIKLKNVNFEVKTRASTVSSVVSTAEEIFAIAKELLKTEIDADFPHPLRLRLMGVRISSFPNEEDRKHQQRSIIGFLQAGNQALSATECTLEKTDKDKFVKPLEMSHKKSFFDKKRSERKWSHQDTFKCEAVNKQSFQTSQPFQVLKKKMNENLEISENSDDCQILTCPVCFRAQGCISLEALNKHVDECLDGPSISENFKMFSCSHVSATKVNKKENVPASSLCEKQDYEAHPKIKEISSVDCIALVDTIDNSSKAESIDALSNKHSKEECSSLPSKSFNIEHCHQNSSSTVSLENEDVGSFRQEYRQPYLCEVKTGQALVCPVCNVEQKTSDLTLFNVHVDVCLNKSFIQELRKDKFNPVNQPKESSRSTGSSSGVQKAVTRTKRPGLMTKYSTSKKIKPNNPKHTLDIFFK
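Kinetic fluorescence readout at 0 and 10 min followed reaction start with substrate at 50 nM final. Beforehand, enzyme (10 nM Pol kappa) stood 15 min with compound at room temperature; buffer-only wells were negative controls.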
WRN inhibitor: blocks human WRN helicase | Q14191 | WRN helicase unwinding, fluorescent forked duplex, kinetic | Potency, µM (titrated, usually from 114 µM), hits mostly inhibitors | 0.46% of 360,000 active | AID 651768; further: nearly all actives have a fitted effect of over 55% in size
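WRN at 20 nM final preincubated with compound 15 min at room temperature; reaction started with 100 nM fluorophore/quencher forked duplex oligonucleotide and 2 mM ATP final. Unwinding followed kinetically by red fluorescence (ex 525, em 598 nm).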
Pol iota inh: inhibitors of human DNA polymerase iota | Pol iota fluorescent replication assay, 10 min | Q9UNA4 | 1% of 390,000 active | AID 588590 | Potency, µM (top dose mostly 115 µM), usual class: inhibitors
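Fluorescent replication assay read twice, at 0 min and 10 min after adding 50 nM (final) substrate. Enzyme (10 nM) and compounds were first incubated 15 min at room temperature; enzyme-free buffer wells were negative controls.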
POLH inh: inhibitors of human DNA polymerase eta; recombinant Pol eta, fluorescent DNA replication assay; Potency, µM (top dose mostly 114 µM), actives largely listed as inhibitors; 1.2% of 390,000 active; AID 588591
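Fluorescent replication assay: 50 nM final substrate added after a 15 min room-temperature compound preincubation with 10 nM enzyme. Signal taken at 0 min and again at 10 min.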
Numbers stand for hits; ! = not active in a repeat; [ ] = remark or other dose. In the library only some 2.4% were active in any assay of this set; here they are far more common. The call rests on the fitted dose curve; in most records, active means well fitted curve in the direction sought with a large enough effect; inconclusive means small, poorly fitted or top-dose-only effect, or another doubt; inactive means no such curve, though single readings can be large; an effect the other way counts as inactive or inconclusive.

Screening CCc1ccc(NC(=O)CSc2nnc(-c3ccccc3)n2C)cc1 returned FEN1 inhibitor inactive, Pol kappa inh inactive and Pol iota inh inactive.
For Cc1c(C(=O)N2CCOCC2)oc2c1-c1nn(CC(=O)NCc3cccc(Cl)c3)cc1CC2 the results were Pol beta inh inactive, FEN1 inhibitor inactive, Pol kappa inh inactive, Pol iota inh inactive and POLH inh inactive.
For O=C(Nc1ccc(C(=O)O)cc1)Nc1ccc([N+](=O)[O-])cc1 the results were Pol beta inh inactive, FEN1 inhibitor inactive, Pol kappa inh inactive, WRN inhibitor inactive, Pol iota inh inactive and POLH inh inactive.
For CS(=O)(=O)c1ccc(S(=O)CC(=O)OCc2ccccc2)c([N+](=O)[O-])c1 (configuration not stated) the results were Pol beta inh inactive, FEN1 inhibitor inactive, Pol kappa inh inactive, WRN inhibitor inconclusive, Pol iota inh 20µM and POLH inh inactive.
`O=C(/C=C/c1ccccc1)c1ccccc1` gave Pol beta inh inactive, FEN1 inhibitor inactive, Pol kappa inh inactive, WRN inhibitor inactive, Pol iota inh 22µM and POLH inh inconclusive.
CCOc1ccc2c(c1)C(NC(C)=O)C(=O)N2CCN1CCOCC1 (configuration not stated) was read as Pol beta inh inactive, FEN1 inhibitor 39.8µM, Pol kappa inh inactive, WRN inhibitor inactive, Pol iota inh inconclusive and POLH inh inconclusive.
Screening CCOC(=O)c1sc(NC(=O)C2CC=CCC2C(=O)O)nc1C (configuration not stated) returned Pol beta inh 45µM, FEN1 inhibitor inactive, Pol kappa inh inactive, WRN inhibitor inactive, Pol iota inh inconclusive and POLH inh 79µM.
For O=C(Nc1ccccc1Cl)c1sc2cccc(Cl)c2c1Cl the results were Pol beta inh inactive, FEN1 inhibitor inactive, Pol kappa inh inactive, Pol iota inh inactive and POLH inh inactive.
Screening CCOc1ccc(OCC)c(NC(=O)c2nnn(CC(=O)Nc3ccc(C)cc3C)c2N)c1 returned Pol beta inh inactive, FEN1 inhibitor inactive, Pol kappa inh inactive, Pol iota inh inactive and POLH inh inactive.
Screening CN=C1C=CC(=C(c2ccc(N(C)C)cc2)c2ccc(N(C)C)cc2)C=C1 returned Pol kappa inh inactive[19.4 µM].
`C/C=C\C=C\C(=O)N1CC2(CC(c3cccc(NC(=O)COc4ccc(Cl)cc4)c3)=NO2)C[C@H]1C(N)=O` (some centres not stated) gave Pol beta inh inactive, FEN1 inhibitor inactive, Pol kappa inh inactive, WRN inhibitor inactive, Pol iota inh inconclusive and POLH inh inactive.
For CCOC(=O)c1c(SCC(=O)Nc2nc3ccc(C)cc3s2)nc(=O)[nH]c1C the results were Pol beta inh inconclusive, FEN1 inhibitor inactive, Pol kappa inh inactive, Pol iota inh 89µM and POLH inh inactive.
Screening Cc1nc2sc(-c3ccccc3)cc2c(=O)n1-n1cccc1 returned Pol beta inh inactive, FEN1 inhibitor inactive, Pol kappa inh inactive, WRN inhibitor inactive, Pol iota inh inactive and POLH inh inactive.
O=C(Nc1ccc(F)c(Cl)c1)N1CCN(C(=O)c2nsc3ccccc23)CC1 was read as Pol beta inh inactive, FEN1 inhibitor inactive, Pol kappa inh inactive and Pol iota inh inactive.
Screening O=C(CSc1nc2c(cnn2-c2ccccc2)c(=O)[nH]1)N1CCCCC1 returned Pol beta inh inactive, FEN1 inhibitor inactive, Pol kappa inh inactive, WRN inhibitor inactive, Pol iota inh inactive and POLH inh inactive.
Screening CCOC(=O)c1cc(-c2ccco2)nc2c1c(C)nn2-c1cccc(Cl)c1 returned Pol beta inh 28.2µM, FEN1 inhibitor inactive, Pol kappa inh inactive, WRN inhibitor inactive, Pol iota inh inactive and POLH inh inconclusive.
`O=C(c1ccco1)N1CCN(C(=O)c2ccc(-c3ccc([N+](=O)[O-])cc3)o2)CC1` gave FEN1 inhibitor 79µM, Pol kappa inh 28µM, WRN inhibitor inconclusive, Pol iota inh 18µM and POLH inh 22µM.
O=c1[nH]/c(=C/c2ccc3c(c2)OCO3)c(=O)[nH]/c1=C/c1ccc2c(c1)OCO2 was read as FEN1 inhibitor inactive, Pol kappa inh inactive and Pol iota inh inactive.
`O=[N+]([O-])c1ccc2nc(SCc3cn4ccccc4n3)[nH]c2c1` gave Pol beta inh inactive, FEN1 inhibitor inactive, Pol kappa inh inactive, WRN inhibitor inactive, Pol iota inh inactive and POLH inh inconclusive.
Cc1cc(CC(=O)O)c(C)n1-c1ccc(Cl)cc1 was read as Pol kappa inh inactive[19.4 µM].
O=C(O)/C=C/C(=O)c1ccc(O)cc1 was read as Pol beta inh inactive, FEN1 inhibitor inactive, Pol kappa inh inactive, WRN inhibitor inactive[11.6 µM], Pol iota inh 17.8µM and POLH inh inactive.
Screening O=C(NC1CC(=O)N(c2ccccc2)C1)c1ccc(S(=O)(=O)N2CCCCC2)cc1 (configuration not stated) returned Pol beta inh inactive, FEN1 inhibitor inactive, Pol kappa inh inactive, Pol iota inh inactive and POLH inh inactive.
Cc1ccc2nc(-c3ccc(NC(=O)CSc4nccc(=O)[nH]4)cc3)sc2c1 was read as Pol beta inh 35.5µM, FEN1 inhibitor inconclusive, Pol kappa inh inactive, WRN inhibitor inconclusive, Pol iota inh inactive and POLH inh inactive.
For CC[N+](CC)(CC)c1ccc(/C=C/c2ccnc3ccccc23)cc1 the results were FEN1 inhibitor inconclusive, Pol kappa inh 45µM and Pol iota inh inconclusive.
For c1ccc(CN(Cc2ccco2)C(c2ccncc2)c2nnnn2C2CCCC2)cc1 (configuration not stated) the results were Pol beta inh inactive, FEN1 inhibitor inconclusive, Pol kappa inh inconclusive, WRN inhibitor inconclusive, Pol iota inh inconclusive and POLH inh 44.7µM.
`CCCN(C)CCCOc1cc2nc(N3CCCN(C)CC3)nc(NC3CCN(C)CC3)c2cc1OC` gave FEN1 inhibitor 28µM, Pol kappa inh inactive and Pol iota inh inconclusive.
Screening CNS(=O)(=O)c1cccc(C(=O)OC2CCOC2=O)c1 (configuration not stated) returned Pol beta inh inactive, FEN1 inhibitor inactive, Pol kappa inh inactive, WRN inhibitor inactive, Pol iota inh inactive and POLH inh inactive.
For CC(=O)C1=C(O)C(=O)N(Cc2ccccc2)C1c1ccco1 (configuration not stated) the results were Pol beta inh inconclusive, FEN1 inhibitor inactive, Pol kappa inh inactive, WRN inhibitor inactive, Pol iota inh inconclusive and POLH inh 45µM.
`Cc1ccc(NC(=O)C2CCN(c3nc4ccccc4[nH]3)CC2)c(C)c1` gave Pol beta inh inactive, FEN1 inhibitor inactive, Pol kappa inh inactive, Pol iota inh inactive and POLH inh inactive.
O=C(NCCc1nc2ccccc2n1Cc1ccc(Cl)cc1Cl)c1ccco1 was read as Pol beta inh inactive, FEN1 inhibitor inactive, Pol kappa inh inactive and Pol iota inh inactive.
Screening CCS(=O)(=O)c1ccc2oc(SCC(=O)c3ccco3)nc2c1 returned Pol beta inh inactive, FEN1 inhibitor inactive, Pol kappa inh inactive, WRN inhibitor inactive, Pol iota inh inconclusive and POLH inh 16µM.
`CCCCNC1=CC(=O)C(=O)c2ccccc21` gave Pol beta inh inactive, FEN1 inhibitor inactive, Pol kappa inh inactive, WRN inhibitor inactive, Pol iota inh inconclusive and POLH inh inconclusive.
Screening Cc1cc(N2CCC(C(=O)Nc3ccc(F)cc3F)CC2)n2nc(C)c(-c3ccc(Cl)cc3)c2n1 returned Pol beta inh inactive, FEN1 inhibitor inactive, Pol kappa inh inactive, Pol iota inh inactive and POLH inh inactive.
CCOc1cc(CNc2ccc3cn[nH]c3c2)ccc1OC was read as Pol beta inh inactive, FEN1 inhibitor 35µM, Pol kappa inh inactive, WRN inhibitor inactive, Pol iota inh inconclusive and POLH inh inconclusive.
